“And” between values parts separate entries of the source, which are not always exact repeats. Equal entries are not always repeated. In all, about 5,500 compounds went through this assay and about 2,000 (36%) were called active. Inconclusive results (about 18%) are left out. No stated cut-off is given here; in the data, active means normalized growth mostly below about 0.91 (no sharp cut-off); inconclusive means no clear call, values can overlap the other calls; inactive means mostly above about 0.92. This is one part of the list.
Experiment: chemical genetic growth profiling, strain panel (AID 1159580);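 further: tested at 20 µM; growth read once vehicle control cultures reached saturation at 30 °C; 1 = growth at the plate median or of vehicle wells; lower values mean less growth of the strain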
Conditions: S. cerevisiae deletion strains, growth OD

Measured: normalized growth

CCCC(=O)Nc1ncnc2c1ncn2C1O[C@@H]2COP(=O)(O)O[C@H]2[C@H]1OC(=O)CCC (stereo not given in full)
inactive: locus YAL013W, strain DEP1, hits give low values 1 | locus YAL021C, strain ccr4, hits give low values 0.981 | locus YAL026C, strain drs2, hits give low values 0.986 | locus YAL030W, strain snc1, hits give low values 0.994 | locus YBL061C, strain skt5, hits give low values 0.97 | locus YBR009C, strain hhf1, hits give low values 0.962 | locus YBR021W, strain FUR4, hits give low values 0.999 | locus YBR023C, strain chs3, hits give low values 0.974 | locus YBR171W, strain sec66, hits give low values 0.971 | locus YBR229C, strain ROT2, hits give low values 1.01 | locus YBR231C, strain swc5, hits give low values 0.995 | locus YBR279W, strain paf1, hits give low values 0.981 | locus YCL011C, strain gbp2, hits give low values 0.958 | locus YCL016C, strain dcc1, hits give low values 0.952 | locus YCL029C, strain bik1, hits give low values 1.02 | locus YCL061C, strain MRC1, hits give low values 0.977 | locus YCL069W, strain vba3, hits give low values 0.974 | locus YCR088W, strain abp1, hits give low values 0.984 | locus YDL005C, strain med2, hits give low values 0.982 | locus YDL035C, strain GPR1, hits give low values 1.02 | locus YDL040C, strain nat1, hits give low values 0.987 | locus YDL074C, strain BRE1, hits give low values 1 | locus YDL101C, strain DUN1, hits give low values 1.01 | locus YDL134C, strain PPH21, hits give low values 1.01 | locus YDL185W, strain tfp1, hits give low values 1.02 | locus YDL192W, strain arf1, hits give low values 1.01 | locus YDR001C, strain nth1, hits give low values 0.986 | locus YDR069C, strain doa4, hits give low values 0.999 | locus YDR101C, strain arx1, hits give low values 1.02 | locus YDR137W, strain rgp1, hits give low values 0.973 | locus YDR150W, strain NUM1, hits give low values 1 | locus YDR159W, strain sac3, hits give low values 1.01 | locus YDR162C, strain NBP2, hits give low values 1.01 | locus YDR195W, strain ref2 1 | locus YDR297W, strain sur2, hits give low values 0.985 | locus YDR318W, strain mcm21, hits give low values 1.02 | locus YDR334W, strain swr1, hits give low values 0.975 | locus YDR335W, strain msn5, hits give low values 0.988 | locus YDR388W, hits give low values 1.02 | locus YDR392W, strain spt3, hits give low values 0.869 | locus YDR502C, strain sam2, hits give low values 1.01 | locus YEL003W, strain gim4, hits give low values 0.995 | locus YEL037C, strain rad23, hits give low values 0.984 | locus YEL061C, strain CIN8 (second series), hits give low values 0.985 | locus YEL061C, strain CIN8, hits give low values 1.01 | locus YER015W, strain faa2, hits give low values 0.98 | locus YER016W, strain bim1, hits give low values 0.975 | locus YER110C, hits give low values 1.03 | locus YER111C, strain swi4, hits give low values 0.973 | locus YER155C, strain BEM2 (second series), hits give low values 1.01 | locus YER155C, strain BEM2, hits give low values 0.996 | locus YER167W, strain BCK2, hits give low values 1.01 | locus YFR010W, strain ubp6, hits give low values 0.988 | locus YGL078C, strain dbp3, hits give low values 1.02 | locus YGL086W, strain mad1, hits give low values 1 | locus YGL167C, strain pmr1, hits give low values 0.981 | locus YGL173C, strain kem1, hits give low values 0.979 | locus YGL227W, strain vid30, hits give low values 0.978 | locus YGL240W, strain doc1, hits give low values 1.02 | locus YGL248W, strain PDE1, hits give low values 1.01 | locus YGL253W, strain hxk2, hits give low values 0.996 | locus YGR135W, strain pre9, hits give low values 1.03 | locus YGR229C, strain SMI1, hits give low values 1.01 | locus YGR252W, strain gcn5, hits give low values 1.04 | locus YHR013C, strain ard1, hits give low values 0.973 | locus YHR027C, strain rpn1, hits give low values 0.979 | locus YHR030C, strain SLT2, hits give low values 1 and 1.02 | locus YHR079C, strain IRE1 (second series), hits give low values 1.02 | locus YHR079C, strain IRE1, hits give low values 1.03 | locus YHR094C, strain hxt1, hits give low values 1.02 | locus YHR129C, strain ARP1, hits give low values 1 | locus YHR142W, strain chs7, hits give low values 0.944 | locus YHR200W, strain rpn10, hits give low values 1.02 | locus YIL066C, strain RNR3, hits give low values 1.02 | locus YIL073C, strain SPO22, hits give low values 1.06 | locus YIL125W, strain kgd1, hits give low values 1.02 | locus YIR030C, strain dcg1, hits give low values 1.02 | locus YJL092W, strain hpr5, hits give low values 0.985 | locus YJL095W, strain BCK1 (second series), hits give low values 0.979 | locus YJL095W, strain BCK1, hits give low values 1 and 1.03 | locus YJL115W, strain asf1, hits give low values 0.985 | locus YJL129C, strain trk1, hits give low values 0.949 | locus YJL134W, strain LCB3, hits give low values 1.01 | locus YJL154C, strain vps35, hits give low values 0.97 | locus YJL164C, strain tpk1, hits give low values 0.968 | locus YJL166W, strain qcr8, hits give low values 1.01 | locus YJL168C, strain set2, hits give low values 1.03 | locus YJL187C, strain SWE1 (second series), hits give low values 1 | locus YJL187C, strain SWE1, hits give low values 0.992 | locus YJR043C, strain POL32, hits give low values 1.01

Reference: PubChem BioAssay AID1159580 (chemical genetic matrix, 2015)
